In PubChem BioAssay (EPA / NIEHS):
Several values for one entry are separate records, joined by “and”; a condition that tells them apart may be missing. Identical values can stand only once. Results filed as inconclusive are left out. Some structures have more than one record in an assay (separate samples or runs), and their calls can disagree. Activity calls are given as the source filed them. Rule for the calls, unless noted: active = hit-call score of the fitted dose curve at least 0.9, where 1 is the maximum; inactive = score below 0.9.

Experiments:
[1] = molecular target: Retinoic acid receptor RXR-alpha (Homo sapiens) (UniProt P19793); test: ATG_RXRa_TRANS: Attagene TRANS-FACTORIAL HepG2 Assay for human Retinoid X Receptor alpha (RXRa) (AID 2283012; active = hit-call score of the fitted dose curve at least 0.9, where 1 is the maximum)
Summary of the method: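 Transient transfection of human HepG2 with multiple GAL4-UAS reporter constructs; 24 h compound exposure; total RNA isolated, reverse-transcribed, PCR-amplified, 6-FAM labelled, HpaI-cut, resolved by capillary electrophoresis. Positive-direction fit versus DMSO.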

[2] = molecular target: human Retinoid X Receptor beta (RXRb), RXRB (gene 6257) (UniProt P28702); test: ATG_RXRb_TRANS: Attagene TRANS-FACTORIAL HepG2 Assay for human Retinoid X Receptor beta (RXRb) (AID 2283013; active = hit-call score of the fitted dose curve at least 0.9, where 1 is the maximum)
Summary of the method: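 Transfect HepG2 with GAL4-UAS multi-reporter constructs (chimeric NR-Gal4, TRANS format); dose compound 24 h; isolate RNA, RT-PCR, FAM primer extension, HpaI digest; quantify by capillary electrophoresis; positive direction vs DMSO.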

[3] = molecular target: human Thyroid Receptor alpha (THRa1), THRA (gene 7067) (UniProt P10827); test: ATG_THRa1_TRANS: Attagene TRANS-FACTORIAL HepG2 Assay for human Thyroid Receptor alpha (THRa1) (AID 2283014; active = hit-call score of the fitted dose curve at least 0.9, where 1 is the maximum)
Summary of the method: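 HepG2 cells transiently transfected with multiplexed GAL4-UAS reporter units for exogenous chimeric THRa1-Gal4; reporter mRNA measured 24 h after dosing by RT-PCR, 6-FAM labelling, HpaI digestion and capillary electrophoresis. Gain-of-signal fitted versus DMSO baseline.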

[4] = read-out: E-selectin (Homo sapiens) (UniProt P16581); test: BSK_3C_Eselectin: BioMAP Diversity Plus: 3C Assay for Eselectin Biomarker Activity (AID 2283015); settings: primary human endothelial cells (HUVEC); actives raise or lower the signal
Summary of the method: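 Primary human umbilical vein endothelial cells (3C system) were dosed with chemical and cell-surface E-selectin measured by ELISA 24 h later. Bidirectional curve fitting used DMSO as negative control and baseline.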

[5] = read-out: Interleukin-1 alpha (IL1a), IL1A (gene 3552); test: BSK_BE3C_IL1a: BioMAP Diversity Plus: BE3C Assay for Interleukin-1 alpha (IL1a) Biomarker Activity (AID 2283016); settings: primary human bronchial epithelial cells; actives raise or lower the signal
Summary of the method: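 BE3C primary human bronchial epithelium; cpd 24 h; IL-1a by ELISA; bidirectional fit vs DMSO; parallel SRB (0.1% SRB, 10% TCA fix, 560 nm) for cytotoxicity.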

[6] = read-out: Monocyte Chemoattractant Protein-1 (MCP1), CCL2 (gene 6347); test: BSK_3C_MCP1: BioMAP Diversity Plus: 3C Assay for Monocyte Chemoattractant Protein-1 (MCP1) Biomarker Activity (AID 2283017); settings: primary human endothelial cells (HUVEC); actives raise or lower the signal
Summary of the method: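 Primary human umbilical vein endothelial cells (3C system) were exposed to test chemical for 24 h, after which MCP-1 was quantified by ELISA. Activity was fitted bidirectionally against DMSO as negative control and baseline.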

[7] = read-out: Monocyte Chemoattractant Protein-1 (MCP1), CCL2 (gene 6347); test: BSK_4H_MCP1: BioMAP Diversity Plus: 4H Assay for Monocyte Chemoattractant Protein-1 (MCP1) Biomarker Activity (AID 2283018); settings: primary human endothelial cells (HUVEC); actives raise or lower the signal
Summary of the method: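 ELISA read-out of MCP-1 from human vascular endothelial primary cells taken at 24 hours after compound exposure. Activity was fitted in both directions relative to DMSO, which served as negative control.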

[8] = read-out: Human Leukocyte Antigen - DR isotype (HLADR), HLA-DRA (gene 3122); test: BSK_3C_HLADR: BioMAP Diversity Plus: 3C Assay for Human Leukocyte Antigen - DR isotype (HLADR) Biomarker Activity (AID 2283019); settings: primary human endothelial cells (HUVEC); actives raise or lower the signal
Summary of the method: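 Primary human umbilical vein endothelial cells (3C system) were dosed with compound and cell-surface HLA-DR was quantified by ELISA at 24 h. Activity was fitted bidirectionally against DMSO as negative control and baseline.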

[9] = read-out: Interleukin-8 (IL8), CXCL8 (gene 3576); test: BSK_3C_IL8: BioMAP Diversity Plus: 3C Assay for Interleukin-8 (IL8) Biomarker Activity (AID 2283020); settings: primary human endothelial cells (HUVEC); actives raise or lower the signal
Summary of the method: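 ELISA read-out of IL-8 from human umbilical vein endothelium, measured 24 h after chemical dosing. Activity is expressed relative to DMSO negative control, with both increases and decreases fitted.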

[10] = read-out: Monokine induced gamma interferon (MIG), CXCL9 (gene 4283); test: BSK_3C_MIG: BioMAP Diversity Plus: 3C Assay for Monokine induced gamma interferon (MIG) Biomarker Activity (AID 2283021); settings: primary human endothelial cells (HUVEC); actives raise or lower the signal;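 for AC50: MIG protein level measured by immunoassay in the treated endothelial cultures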
Summary of the method: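 Read-out is ELISA detection of MIG on human umbilical vein endothelial cells, taken 24 h after dosing. Gain or loss of signal was scored relative to DMSO controls using bidirectional curve fitting.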

[11] = molecular target: human Vitamin D Receptor (VDR), VDR (gene 7421) (UniProt P11473); test: ATG_VDR_TRANS: Attagene TRANS-FACTORIAL HepG2 Assay for human Vitamin D Receptor (VDR) (AID 2283022; active = hit-call score of the fitted dose curve at least 0.9, where 1 is the maximum)
Summary of the method: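 HepG2 cells were transiently transfected with multiple GAL4-UAS reporter units, so signal reflects exogenous chimeric receptor-Gal4 activity. After 24 h compound exposure, reporter mRNA was measured by RT-PCR, fluorescent labelling and capillary electrophoresis, fitted for gain of signal versus DMSO.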

[12] = BSK_3C_SRB: Viability Assessment in the BioMAP Diversity Plus: 3C Assay (AID 2283023); settings: primary human endothelial cells (HUVEC);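 note: fitted both ways against DMSO so a hit may be signal rise or drop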
Summary of the method: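 Primary human umbilical vein endothelial cells in the 3C system were read 24 h after compound dosing. Total protein was stained with 0.1% sulforhodamine B after 10% TCA fixation and read at 560 nm, with bidirectional fitting against DMSO as baseline.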

[13] = read-out: Matrix Metallopeptidase 1 (MMP1), MMP1 (gene 4312); test: BSK_BE3C_MMP1: BioMAP Diversity Plus: BE3C Assay for Matrix Metallopeptidase 1 (MMP1) Biomarker Activity (AID 2283024); settings: primary human bronchial epithelial cells; actives raise or lower the signal
Summary of the method: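 Human bronchial epithelial cells (BE3C system) exposed to compound for 24 h; MMP1 then quantified by ELISA. Activity was fitted in both directions relative to DMSO.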

[14] = BSK_3C_Vis: BioMAP Diversity Plus: 3C Assay for Morphology Visualization (AID 2283025); settings: primary human endothelial cells (HUVEC);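 note: fitted both ways so gain or loss versus DMSO counts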;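 for AC50: light microscopy image of cell morphology used as background control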
Summary of the method: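 Chemicals were added to primary human umbilical vein endothelium, cells were incubated 24 h, and morphology was then visualized by light microscopy. Gain or loss of signal was fitted bidirectionally relative to DMSO.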

[15] = read-out: Pselectin, SELP (gene 6403); test: BSK_4H_Pselectin: BioMAP Diversity Plus: 4H Assay for Pselectin Biomarker Activity (AID 2283026); settings: primary human endothelial cells (HUVEC); actives raise or lower the signal
Summary of the method: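 ELISA read-out of P-selectin on human umbilical vein endothelium after 24 h of dosing. Values derive from bidirectional fitting relative to DMSO. Parallel SRB protein staining flagged overt cytotoxicity.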

[16] = BSK_BE3C_SRB: Viability Assessment in the BioMAP Diversity Plus: BE3C Assay (AID 2283028); settings: primary human bronchial epithelial cells;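 for AC50: fitted both ways so AC50 may mark signal gain or loss versus DMSO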
Summary of the method: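 Human primary bronchial epithelial cells were exposed to test chemicals for 24 h. Total protein in parallel cultures was then measured by staining with 0.1% sulforhodamine B after 10% TCA fixation, with absorbance read at 560 nm. Activity was fitted bidirectionally against DMSO.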

[17] = read-out: Thrombomodulin, THBD (gene 7056); test: BSK_3C_Thrombomodulin: BioMAP Diversity Plus: 3C Assay for Thrombomodulin Biomarker Activity (AID 2283029); settings: primary human endothelial cells (HUVEC); actives raise or lower the signal
Summary of the method: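 Read-out is ELISA of thrombomodulin on human umbilical vein endothelium 24 h after chemical dosing. Gain or loss of signal is scored relative to DMSO. Overt cytotoxicity is checked in parallel cultures by sulforhodamine B staining.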

[18] = read-out: Urokinase-type plasminogen activator receptor (uPAR), PLAUR (gene 5329); test: BSK_4H_uPAR: BioMAP Diversity Plus: 4H Assay for Urokinase-type plasminogen activator receptor (uPAR) Biomarker Activity (AID 2283030); settings: primary human endothelial cells (HUVEC); actives raise or lower the signal
Summary of the method: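 Primary human umbilical vein endothelial cells were exposed to chemical for 24 h before cell-surface uPAR was quantified by ELISA. Activity was fitted bidirectionally against the DMSO negative control baseline.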

[19] = molecular target: human RAR-related Orphan Receptor gamma (RORg), RORC (gene 6097) (UniProt P51449); test: ATG_RORg_TRANS: Attagene TRANS-FACTORIAL HepG2 Assay for human RAR-related Orphan Receptor gamma (RORg) (AID 2283011; active = hit-call score of the fitted dose curve at least 0.9, where 1 is the maximum)
Summary of the method: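 Readout: reporter transcript induction (RT-PCR, fluorescent primer extension, capillary electrophoresis) after 24 h compound exposure of transiently transfected HepG2 cells carrying a RORg-Gal4 chimera and GAL4-UAS reporters; DMSO served as baseline, with increasing signal fitted.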

[20] = BSK_4H_SRB: Viability Assessment in the BioMAP Diversity Plus: 4H Assay (AID 2283027); settings: primary human endothelial cells (HUVEC);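 note: cells exposed to compound for 24 h before staining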;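 for AC50: curves fitted both ways versus DMSO so AC50 may be loss or gain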
Summary of the method: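 Human umbilical vein endothelial cells, 24 h after chemical dosing; total protein measured by 0.1% sulforhodamine B staining after 10% TCA fixation, read at 560 nm. Bidirectional fitting against DMSO.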

Measured: AC50

Chain of Retinoic acid receptor RXR-alpha (Homo sapiens) (P19793 whole entry, looked up, the tested form may be a part): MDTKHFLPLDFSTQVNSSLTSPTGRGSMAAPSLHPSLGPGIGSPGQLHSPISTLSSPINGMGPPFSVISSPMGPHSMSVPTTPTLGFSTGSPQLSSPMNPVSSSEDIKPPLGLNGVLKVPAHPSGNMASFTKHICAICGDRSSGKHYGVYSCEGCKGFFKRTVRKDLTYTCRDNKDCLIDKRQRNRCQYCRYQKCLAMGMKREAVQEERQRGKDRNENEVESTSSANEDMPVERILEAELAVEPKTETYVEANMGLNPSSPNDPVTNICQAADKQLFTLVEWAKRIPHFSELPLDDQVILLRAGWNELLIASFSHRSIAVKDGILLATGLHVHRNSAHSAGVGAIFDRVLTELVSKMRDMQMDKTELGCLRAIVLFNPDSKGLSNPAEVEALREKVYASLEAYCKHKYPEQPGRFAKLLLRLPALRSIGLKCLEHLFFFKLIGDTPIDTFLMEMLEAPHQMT
Chain of human Retinoid X Receptor beta (RXRb), RXRB (gene 6257) (P28702 whole entry, looked up, the tested form may be a part): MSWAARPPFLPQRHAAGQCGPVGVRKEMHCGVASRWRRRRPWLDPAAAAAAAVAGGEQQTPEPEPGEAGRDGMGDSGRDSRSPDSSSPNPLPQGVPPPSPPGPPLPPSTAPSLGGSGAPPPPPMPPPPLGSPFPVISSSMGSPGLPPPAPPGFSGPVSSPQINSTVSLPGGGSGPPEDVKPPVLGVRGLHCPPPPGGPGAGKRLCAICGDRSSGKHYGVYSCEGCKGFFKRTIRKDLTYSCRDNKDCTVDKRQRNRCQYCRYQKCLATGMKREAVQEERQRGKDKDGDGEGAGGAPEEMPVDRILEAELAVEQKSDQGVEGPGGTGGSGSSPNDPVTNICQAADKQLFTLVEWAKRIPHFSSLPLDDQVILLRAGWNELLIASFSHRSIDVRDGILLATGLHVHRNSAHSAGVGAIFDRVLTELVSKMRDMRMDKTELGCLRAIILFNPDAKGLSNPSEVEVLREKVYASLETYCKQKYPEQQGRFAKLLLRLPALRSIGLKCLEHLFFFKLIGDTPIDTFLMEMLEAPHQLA
Chain of human Thyroid Receptor alpha (THRa1), THRA (gene 7067) (P10827 whole entry, looked up, the tested form may be a part): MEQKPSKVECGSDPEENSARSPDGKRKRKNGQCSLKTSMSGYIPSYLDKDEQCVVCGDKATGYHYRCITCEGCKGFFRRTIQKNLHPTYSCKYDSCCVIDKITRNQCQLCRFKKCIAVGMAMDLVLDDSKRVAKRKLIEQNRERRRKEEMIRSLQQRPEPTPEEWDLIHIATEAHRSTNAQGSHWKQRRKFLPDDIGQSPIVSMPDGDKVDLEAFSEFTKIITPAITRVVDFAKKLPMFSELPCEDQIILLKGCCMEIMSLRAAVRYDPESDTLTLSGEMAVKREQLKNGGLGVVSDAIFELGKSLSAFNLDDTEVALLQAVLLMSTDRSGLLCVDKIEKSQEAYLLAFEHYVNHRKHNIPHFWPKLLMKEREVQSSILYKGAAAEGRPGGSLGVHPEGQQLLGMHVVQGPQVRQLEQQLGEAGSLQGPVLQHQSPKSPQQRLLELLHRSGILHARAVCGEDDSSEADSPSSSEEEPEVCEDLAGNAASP
Chain of human Vitamin D Receptor (VDR), VDR (gene 7421) (P11473 whole entry, looked up, the tested form may be a part): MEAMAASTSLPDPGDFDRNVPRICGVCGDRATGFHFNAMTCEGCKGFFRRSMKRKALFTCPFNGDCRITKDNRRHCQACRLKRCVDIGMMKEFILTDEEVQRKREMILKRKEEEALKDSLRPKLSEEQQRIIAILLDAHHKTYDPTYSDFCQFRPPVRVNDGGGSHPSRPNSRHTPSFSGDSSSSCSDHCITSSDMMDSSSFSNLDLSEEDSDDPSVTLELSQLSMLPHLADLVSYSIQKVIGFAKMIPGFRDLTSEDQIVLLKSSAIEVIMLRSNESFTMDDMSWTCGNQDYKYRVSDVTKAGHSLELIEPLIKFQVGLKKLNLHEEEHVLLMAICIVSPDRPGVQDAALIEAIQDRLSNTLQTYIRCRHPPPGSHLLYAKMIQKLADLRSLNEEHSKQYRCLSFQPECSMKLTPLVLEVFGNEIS
Chain of E-selectin (Homo sapiens) (P16581 whole entry, looked up): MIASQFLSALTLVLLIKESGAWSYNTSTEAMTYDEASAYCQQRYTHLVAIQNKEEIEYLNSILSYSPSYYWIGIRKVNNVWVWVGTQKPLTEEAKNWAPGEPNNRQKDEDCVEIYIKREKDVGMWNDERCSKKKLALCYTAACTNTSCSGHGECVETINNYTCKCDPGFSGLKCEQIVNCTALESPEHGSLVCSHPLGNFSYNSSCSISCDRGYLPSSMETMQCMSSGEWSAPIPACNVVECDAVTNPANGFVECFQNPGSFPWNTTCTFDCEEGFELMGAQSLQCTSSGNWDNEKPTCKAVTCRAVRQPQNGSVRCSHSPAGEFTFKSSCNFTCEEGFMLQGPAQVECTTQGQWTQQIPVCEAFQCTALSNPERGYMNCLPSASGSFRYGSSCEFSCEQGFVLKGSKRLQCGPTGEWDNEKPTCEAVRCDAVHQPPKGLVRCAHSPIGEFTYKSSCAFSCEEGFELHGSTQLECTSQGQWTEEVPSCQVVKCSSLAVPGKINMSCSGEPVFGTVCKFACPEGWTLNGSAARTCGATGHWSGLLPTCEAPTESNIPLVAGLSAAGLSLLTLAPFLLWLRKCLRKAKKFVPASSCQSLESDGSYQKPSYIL
Chain of human RAR-related Orphan Receptor gamma (RORg), RORC (gene 6097) (P51449 whole entry, looked up, the tested form may be a part): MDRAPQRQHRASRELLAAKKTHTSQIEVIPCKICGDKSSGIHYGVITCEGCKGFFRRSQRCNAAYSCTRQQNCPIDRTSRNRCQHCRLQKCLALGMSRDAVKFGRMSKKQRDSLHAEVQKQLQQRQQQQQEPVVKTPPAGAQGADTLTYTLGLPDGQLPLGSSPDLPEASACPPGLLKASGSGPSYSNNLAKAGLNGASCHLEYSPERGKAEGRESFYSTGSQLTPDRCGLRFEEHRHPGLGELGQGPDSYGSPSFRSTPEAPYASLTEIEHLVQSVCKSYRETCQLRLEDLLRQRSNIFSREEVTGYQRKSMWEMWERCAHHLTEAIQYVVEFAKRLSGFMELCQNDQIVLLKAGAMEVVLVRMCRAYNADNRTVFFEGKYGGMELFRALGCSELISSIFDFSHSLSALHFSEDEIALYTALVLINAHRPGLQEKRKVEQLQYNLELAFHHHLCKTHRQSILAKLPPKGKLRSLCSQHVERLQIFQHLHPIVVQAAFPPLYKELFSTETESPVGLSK

Oc1ccc(C(c2ccc(O)cc2)(C(F)(F)F)C(F)(F)F)cc1
active: [2] 5 µM [middle of 4 runs] | [4] 30.1 µM | [5] 30.8 µM | [6] 19.9 µM | [7] 14 µM | [8] 18.5 µM | [9] 18.8 µM | [10] 34.9 µM | [12] 16.2 µM | [13] 34 µM | [14] 18.7 µM | [15] 15.7 µM | [16] 37.2 µM | [17] 21.3 µM | [18] 32.5 µM
inactive: [1] | [3] | [11]

CCC(C)(c1ccc(O)cc1)c1ccc(O)cc1
active: [2] 9.02 µM and 17.8 µM and 19.6 µM | [6] 20 µM | [7] 10.7 µM | [8] 24.7 µM | [9] 22.9 µM | [12] 30 µM | [13] 20 µM | [14] 39 µM | [15] 32.1 µM | [20] 24.3 µM | [18] 34.8 µM
inactive: [19] | [1] | [2] | [3] | [4] | [5] | [10] | [16] | [17]

Cc1cc(-c2ccc(N)c(C)c2)ccc1N
inactive: [19] | [1] | [2] | [3] | [4] | [5] | [6] | [7] | [8] | [10] | [11] | [12] | [13] | [14] | [15] | [17] | [18]

Clc1ccc(C(Cl)(Cl)Cl)cc1
inactive: [1] | [2] | [3] | [4] | [5] | [6] | [7] | [8] | [9] | [10] | [12] | [13] | [14] | [15] | [16] | [17] | [18]

C[C@]12CCC(=O)C=C1CC[C@@H]1[C@@H]2CC[C@@]2(C)[C@H]1CC[C@]2(C)O
inactive: [19] | [1] | [2] | [3] | [4] | [5] | [6] | [7] | [8] | [9] | [10] | [11] | [14] | [15] | [20] | [17] | [18]
active: [12] 28.3 µM | [13] 9.79 µM

O=C(NC(=O)c1cc(F)c(F)cc1Cl)Nc1cc(F)ccc1N1CCC(C(=O)O)CC1
inactive: [19] | [4] | [5] | [6] | [7] | [8] | [10] | [12] | [13] | [14] | [15] | [20] | [17] | [18]
